Values joined by “and” are separate entries in the source; they are usually repeats but may differ in a detail not shown here. Identical values can stand only once. The whole screen tested about 5,500 compounds, of which about 2,000 (36%) were called active. About 18% were inconclusive and are not listed. Cut-off read from the data, not from the text of the source: active = normalized growth mostly below about 0.91 (no sharp cut-off); inconclusive = no clear call, values can overlap the other calls; inactive = mostly above about 0.92. The list shows a part of the results.
Test: chemical genetic growth profiling, strain panel (AID 1159580);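 note: tested at 20 µM; growth read once vehicle control cultures reached saturation at 30 °C; 1 = growth at the plate median or of vehicle wells; lower values mean less growth of the strain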
Details: S. cerevisiae deletion strains, growth OD

Measured: normalized growth

NC(=O)NCCCC(N)C(=O)O (configuration not stated)
inactive: locus YAL013W, strain DEP1, hits give low values 1.01 | locus YAL021C, strain ccr4, hits give low values 0.962 | locus YAL026C, strain drs2, hits give low values 1.01 | locus YAL030W, strain snc1, hits give low values 1.01 | locus YBL061C, strain skt5, hits give low values 1.01 | locus YBR009C, strain hhf1, hits give low values 1.05 | locus YBR021W, strain FUR4, hits give low values 1.01 | locus YBR023C, strain chs3, hits give low values 1.01 | locus YBR171W, strain sec66, hits give low values 0.99 | locus YBR229C, strain ROT2, hits give low values 1.01 | locus YBR231C, strain swc5, hits give low values 1.03 | locus YBR279W, strain paf1, hits give low values 1.01 | locus YCL011C, strain gbp2, hits give low values 0.996 | locus YCL016C, strain dcc1, hits give low values 1 | locus YCL029C, strain bik1, hits give low values 0.998 | locus YCL061C, strain MRC1, hits give low values 0.992 | locus YCL069W, strain vba3, hits give low values 0.996 | locus YCR088W, strain abp1, hits give low values 0.995 | locus YDL005C, strain med2, hits give low values 0.996 | locus YDL035C, strain GPR1, hits give low values 1.03 | locus YDL040C, strain nat1, hits give low values 1 | locus YDL074C, strain BRE1, hits give low values 1.06 | locus YDL101C, strain DUN1, hits give low values 1.03 | locus YDL134C, strain PPH21, hits give low values 1.02 | locus YDL185W, strain tfp1, hits give low values 0.994 | locus YDL192W, strain arf1, hits give low values 0.993 | locus YDR001C, strain nth1, hits give low values 0.989 | locus YDR069C, strain doa4, hits give low values 1.02 | locus YDR101C, strain arx1, hits give low values 0.988 | locus YDR137W, strain rgp1, hits give low values 0.986 | locus YDR150W, strain NUM1, hits give low values 1.02 | locus YDR159W, strain sac3, hits give low values 1.04 | locus YDR162C, strain NBP2, hits give low values 1.04 | locus YDR195W, strain ref2 1.02 | locus YDR297W, strain sur2, hits give low values 1.01 | locus YDR318W, strain mcm21, hits give low values 0.983 | locus YDR334W, strain swr1, hits give low values 0.982 | locus YDR335W, strain msn5, hits give low values 0.993 | locus YDR388W, hits give low values 0.992 | locus YDR392W, strain spt3, hits give low values 0.96 | locus YDR502C, strain sam2, hits give low values 0.993 | locus YEL003W, strain gim4, hits give low values 0.994 | locus YEL037C, strain rad23, hits give low values 0.995 | locus YEL061C, strain CIN8 (second series), hits give low values 0.999 | locus YEL061C, strain CIN8, hits give low values 1.01 | locus YER015W, strain faa2, hits give low values 1 | locus YER016W, strain bim1, hits give low values 1.01 | locus YER110C, hits give low values 0.988 | locus YER111C, strain swi4, hits give low values 1 | locus YER155C, strain BEM2 (second series), hits give low values 1.04 | locus YER155C, strain BEM2, hits give low values 1.01 | locus YER167W, strain BCK2, hits give low values 1.04 | locus YFR010W, strain ubp6, hits give low values 0.982 | locus YGL078C, strain dbp3, hits give low values 1 | locus YGL086W, strain mad1, hits give low values 0.997 | locus YGL167C, strain pmr1, hits give low values 1.03 | locus YGL173C, strain kem1, hits give low values 1 | locus YGL227W, strain vid30, hits give low values 0.998 | locus YGL240W, strain doc1, hits give low values 1.07 | locus YGL248W, strain PDE1, hits give low values 1.01 | locus YGL253W, strain hxk2, hits give low values 1 | locus YGR078C, strain PAC10, hits give low values 1.05 | locus YGR135W, strain pre9, hits give low values 1 | locus YGR229C, strain SMI1, hits give low values 1.02 | locus YGR252W, strain gcn5, hits give low values 0.98 | locus YHR013C, strain ard1, hits give low values 1.01 | locus YHR027C, strain rpn1, hits give low values 0.997 | locus YHR030C, strain SLT2, hits give low values 1.01 | locus YHR079C, strain IRE1 (second series), hits give low values 0.977 | locus YHR079C, strain IRE1, hits give low values 0.992 | locus YHR094C, strain hxt1, hits give low values 0.995 | locus YHR129C, strain ARP1, hits give low values 1.04 | locus YHR142W, strain chs7, hits give low values 0.93 | locus YHR200W, strain rpn10, hits give low values 0.994 | locus YIL066C, strain RNR3, hits give low values 1.02 | locus YIL073C, strain SPO22, hits give low values 1.01 | locus YIL125W, strain kgd1, hits give low values 0.987 | locus YIR030C, strain dcg1, hits give low values 0.993 | locus YJL092W, strain hpr5, hits give low values 0.979 | locus YJL095W, strain BCK1 (second series), hits give low values 1.01 | locus YJL095W, strain BCK1, hits give low values 1.05 and 1.01 | locus YJL115W, strain asf1, hits give low values 0.988 | locus YJL129C, strain trk1, hits give low values 0.973 | locus YJL134W, strain LCB3, hits give low values 1.01 | locus YJL154C, strain vps35, hits give low values 0.997 | locus YJL164C, strain tpk1, hits give low values 0.981 | locus YJL166W, strain qcr8, hits give low values 1.01 | locus YJL168C, strain set2, hits give low values 1 | locus YJL187C, strain SWE1 (second series), hits give low values 1.02 | locus YJL187C, strain SWE1, hits give low values 1 | locus YJR043C, strain POL32, hits give low values 1.03 | locus YJR066W, strain TOR1, hits give low values 0.964

From PubChem BioAssay AID1159580 (chemical genetic matrix, 2015)
